Reference: PubChem BioAssay (NCI)
Compounds without any hit were thinned out: in the full panel of roughly 83,000, 20% have a hit.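 Method: cells in 96-well plates; compound added at one concentration; 48 h incubation; percent growth measured; values under 10 scored active.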 Active and inactive are the calls of the source.

Experiments:
Assay in all cases: NCI-60 one-dose screen, 48 h (100 = growth as untreated, 0 = no growth, -100 = all killed)
Details in all cases: 10 µM unless noted
SK-MEL-2 melanoma = system: SK-MEL-2 melanoma
EKVX NSCLC = system: EKVX NSCLC
SN12C renal = system: SN12C renal
UO-31 renal = system: UO-31 renal
ACHN renal = system: ACHN renal
CAKI-1 renal = system: CAKI-1 renal
A498 renal = system: A498 renal
CCRF-CEM leukemia = system: CCRF-CEM leukemia
MOLT-4 leukemia = system: MOLT-4 leukemia
SR leukemia = system: SR leukemia
RPMI-8226 leukemia = system: RPMI-8226 leukemia
OVCAR-8 ovarian = system: OVCAR-8 ovarian
OVCAR-5 ovarian = system: OVCAR-5 ovarian
OVCAR-4 ovarian = system: OVCAR-4 ovarian
SK-OV-3 ovarian = system: SK-OV-3 ovarian
IGROV1 ovarian = system: IGROV1 ovarian
OVCAR-3 ovarian = system: OVCAR-3 ovarian
HS 578T breast = system: HS 578T breast
NCI/ADR-RES ovarian = system: NCI/ADR-RES ovarian
TK-10 renal = system: TK-10 renal

Measured: growth

O=C(CCCCCCNC(=O)C(O)(O)C(F)(F)F)Nc1nc2ccccc2s1
active: SK-MEL-2 melanoma -7.95% | UO-31 renal -9.93% | ACHN renal -22.7% | CAKI-1 renal -17.8% | A498 renal -21.7% | OVCAR-8 ovarian 8.26% | OVCAR-5 ovarian 1.89% | SK-OV-3 ovarian -26.3% | IGROV1 ovarian -3.25% | OVCAR-3 ovarian -38.8% | NCI/ADR-RES ovarian 1.87%
inactive: EKVX NSCLC 27.5% | SN12C renal 10.8% | CCRF-CEM leukemia 22.6% | MOLT-4 leukemia 15.6% | SR leukemia 16.7% | RPMI-8226 leukemia 13.5% | OVCAR-4 ovarian 35.9% | HS 578T breast 12.5%

CC(C)(C)c1cc(NC(=O)Nc2ccc(-c3cn4c5c(sc4n3)CCc3cn(CCCN4CCCCC4)cc3-5)cc2)no1
inactive: SK-MEL-2 melanoma 108% | A498 renal 74.5% | SK-OV-3 ovarian 97% | HS 578T breast 38.4%
active: EKVX NSCLC -80.5% | SN12C renal -86.3% | UO-31 renal -70.3% | ACHN renal -99.7% | CAKI-1 renal -97.2% | CCRF-CEM leukemia 3.37% | MOLT-4 leukemia -10.9% | SR leukemia -14% | RPMI-8226 leukemia -19.5% | OVCAR-8 ovarian -52% | OVCAR-5 ovarian -32.4% | OVCAR-4 ovarian -78.4% | IGROV1 ovarian -78.5% | NCI/ADR-RES ovarian -43%

COc1cc(C(=O)c2cc(C(C)=O)c3c(C)cccn23)cc(OC)c1OC
inactive: SK-MEL-2 melanoma 98.9% | EKVX NSCLC 99% | SN12C renal 80.9% | UO-31 renal 75.6% | TK-10 renal 108% | ACHN renal 97.9% | CCRF-CEM leukemia 96.1% | SR leukemia 96.5% | RPMI-8226 leukemia 95.5% | OVCAR-8 ovarian 106% | OVCAR-5 ovarian 95.8% | OVCAR-4 ovarian 90.8% | SK-OV-3 ovarian 109% | IGROV1 ovarian 97.6% | OVCAR-3 ovarian 115% | HS 578T breast 90.7% | NCI/ADR-RES ovarian 97.9%
active: A498 renal -10.4%

N#Cc1nc(-c2ccccc2)oc1N1CCC(C2(C(F)(F)F)N=N2)CC1
inactive: SK-MEL-2 melanoma 97.8% | EKVX NSCLC 92.1% | SN12C renal 119% | UO-31 renal 82% | ACHN renal 102% | CAKI-1 renal 84.8% | A498 renal 85.4% | CCRF-CEM leukemia 102% | MOLT-4 leukemia 101% | SR leukemia 85.1% | RPMI-8226 leukemia 97.2% | OVCAR-8 ovarian 97.6% | OVCAR-5 ovarian 109% | OVCAR-4 ovarian 96.4% | SK-OV-3 ovarian 96.2% | IGROV1 ovarian 108% | HS 578T breast 96.7% | NCI/ADR-RES ovarian 102%

COc1cc2oc(-c3cccc(NC(=O)c4cccc([N+](=O)[O-])c4)c3)cc(=O)c2c(OC)c1OC
active: OVCAR-8 ovarian 6.56% | HS 578T breast -10.3%
inactive: SK-MEL-2 melanoma 91.5% | EKVX NSCLC 63.9% | SN12C renal 40.2% | UO-31 renal 37.8% | ACHN renal 30.3% | CAKI-1 renal 49.7% | A498 renal 72.9% | CCRF-CEM leukemia 59.7% | MOLT-4 leukemia 54% | SR leukemia 55.2% | RPMI-8226 leukemia 48.8% | OVCAR-5 ovarian 72.1% | OVCAR-4 ovarian 37.6% | SK-OV-3 ovarian 85.9% | IGROV1 ovarian 64.6% | OVCAR-3 ovarian 59% | NCI/ADR-RES ovarian 34.6%

Cn1cc(-c2nnc(N)nc2-c2c[nH]c3ccc(F)cc23)c2cc(Br)ccc21
active: A498 renal 3.05% | CCRF-CEM leukemia -4.24% | MOLT-4 leukemia -21.3% | SR leukemia 4.93% | RPMI-8226 leukemia 5.9% | HS 578T breast 7.85%
inactive: SK-MEL-2 melanoma 11.8% | EKVX NSCLC 27.7% | SN12C renal 38.1% | UO-31 renal 41.3% | ACHN renal 40.6% | CAKI-1 renal 28% | OVCAR-8 ovarian 34.4% | OVCAR-5 ovarian 68.3% | OVCAR-4 ovarian 50.1% | SK-OV-3 ovarian 33.7% | IGROV1 ovarian 34.6% | OVCAR-3 ovarian 10.7% | NCI/ADR-RES ovarian 15.2%

CCOC(=O)c1cccc(NC2=C(Cl)C(=O)c3nc(C)ccc3C2=O)c1
inactive: SK-MEL-2 melanoma 105% | EKVX NSCLC 92.1% | SN12C renal 95.5% | UO-31 renal 93.1% | ACHN renal 96.1% | CAKI-1 renal 108% | A498 renal 88.8% | CCRF-CEM leukemia 15% | SR leukemia 37.1% | RPMI-8226 leukemia 53.3% | OVCAR-8 ovarian 97.8% | OVCAR-5 ovarian 104% | OVCAR-4 ovarian 53.7% | SK-OV-3 ovarian 98% | IGROV1 ovarian 17.3% | OVCAR-3 ovarian 46.1% | HS 578T breast 111% | NCI/ADR-RES ovarian 94.6%

N#C/C(=C\c1ccc(-c2ccc(Cl)c(Cl)c2)o1)C(=O)Nc1ncc(Cc2ccc(Cl)cc2)s1
inactive: SK-MEL-2 melanoma 87.9% | SN12C renal 12% | UO-31 renal 24.9% | TK-10 renal 68.5% | ACHN renal 59.1% | CAKI-1 renal 57.4% | A498 renal 40.9% | CCRF-CEM leukemia 31.9% | MOLT-4 leukemia 58.6% | SR leukemia 16% | RPMI-8226 leukemia 67.4% | OVCAR-8 ovarian 19.9% | OVCAR-5 ovarian 45.7% | SK-OV-3 ovarian 81.2% | IGROV1 ovarian 26.2% | NCI/ADR-RES ovarian 32.7%
active: OVCAR-4 ovarian -15.1% | HS 578T breast -7.83%
